Data taken from the supplement of paper PMC8975748.
Counter-ions that a name gives are not always drawn. ± gives the standard deviation of the averaged measurements.

Key:
[1] = test system: Saccharomyces cerevisiae BY4741 SeMeCo community; experiment: mean cell size (pixel area) (pixels); higher = larger cells; conditions: 10 µM; 24 h; SM minimal medium
Outline: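 Mean cell pixel area per well was measured in a four-plasmid fluorescent community of Saccharomyces cerevisiae BY4741, where every plasmid complements one auxotrophy and carries a fluorescent marker. Cells from an overnight preculture at OD600 = 1.0 were diluted to OD600 = 0.3 and dispensed at 70 µl into 384-well plates acoustically predosed with drug to a final 10 µM in SM medium. Incubation lasted 24 h, followed by paraformaldehyde fixation, automated confocal imaging and analysis in Harmony. Reported figures are averaged over 3 replicates. Same SeMeCo high-content imaging drug screen: Selleck FDA-approved drugs at 10 µM, 24 h in SM medium, 384-well plates, 3 replicates.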

[2] = test system: Saccharomyces cerevisiae BY4741 SeMeCo community; experiment: z-score of prototroph abundance vs DMSO median; higher = larger share of this subpopulation than in DMSO controls; conditions: 10 µM; 24 h; SM minimal medium; subpopulation (auxotrophy): Prototroph
Outline: (§1)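 A Saccharomyces cerevisiae BY4741 community carried four plasmids, each restoring one auxotrophy and encoding a distinct fluorescent protein. It was pre-grown overnight to OD600 1.0, diluted to 0.3, and 70 µl was added to 384-well plates acoustically predosed with library drugs (10 µM final), then grown 24 h in minimal SM medium. Cells were paraformaldehyde-fixed and imaged by automated confocal microscopy, with single-auxotroph fluorescent strains setting thresholds and autofluorescence correction. Each subpopulation's abundance was scored as a z-score against the vehicle-well median.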

[3] = test system: Saccharomyces cerevisiae BY4741 SeMeCo community; experiment: z-score of subpopulation abundance vs DMSO median, subpopulation auxotrophic for M; higher = larger share of this subpopulation than in DMSO controls; conditions: 10 µM; 24 h; SM minimal medium; subpopulation (auxotrophy): M
Outline: as §1

[4] = test system: Saccharomyces cerevisiae BY4741 SeMeCo community; experiment: z-score of subpopulation abundance vs DMSO median, subpopulation auxotrophic for L; higher = larger share of this subpopulation than in DMSO controls; conditions: 10 µM; 24 h; SM minimal medium; subpopulation (auxotrophy): L
Outline: as §1

[5] = test system: Saccharomyces cerevisiae BY4741 SeMeCo community; experiment: z-score of subpopulation abundance vs DMSO median, subpopulation auxotrophic for U; higher = larger share of this subpopulation than in DMSO controls; conditions: 10 µM; 24 h; SM minimal medium; subpopulation (auxotrophy): U
Outline: as §1

[6] = test system: Saccharomyces cerevisiae BY4741 SeMeCo community; experiment: z-score of subpopulation abundance vs DMSO median, subpopulation auxotrophic for H; higher = larger share of this subpopulation than in DMSO controls; conditions: 10 µM; 24 h; SM minimal medium; subpopulation (auxotrophy): H
Outline: as §1

[7] = test system: Saccharomyces cerevisiae BY4741 SeMeCo community; experiment: z-score of subpopulation abundance vs DMSO median, subpopulation auxotrophic for LU; higher = larger share of this subpopulation than in DMSO controls; conditions: 10 µM; 24 h; SM minimal medium; subpopulation (auxotrophy): LU
Outline: as §1

[8] = test system: Saccharomyces cerevisiae BY4741 SeMeCo community; experiment: z-score of subpopulation abundance vs DMSO median, subpopulation auxotrophic for HM; higher = larger share of this subpopulation than in DMSO controls; conditions: 10 µM; 24 h; SM minimal medium; subpopulation (auxotrophy): HM
Outline: as §1

[9] = test system: Saccharomyces cerevisiae BY4741 SeMeCo community; experiment: z-score of subpopulation abundance vs DMSO median, subpopulation auxotrophic for HU; higher = larger share of this subpopulation than in DMSO controls; conditions: 10 µM; 24 h; SM minimal medium; subpopulation (auxotrophy): HU
Outline: as §1

[10] = test system: Saccharomyces cerevisiae BY4741 SeMeCo community; experiment: z-score of subpopulation abundance vs DMSO median, subpopulation auxotrophic for HLU; higher = larger share of this subpopulation than in DMSO controls; conditions: 10 µM; 24 h; SM minimal medium; subpopulation (auxotrophy): HLU
Outline: as §1

[11] = test system: Saccharomyces cerevisiae BY4741 SeMeCo community; experiment: z-score of subpopulation abundance vs DMSO median, subpopulation auxotrophic for HUM; higher = larger share of this subpopulation than in DMSO controls; conditions: 10 µM; 24 h; SM minimal medium; subpopulation (auxotrophy): HUM
Outline: as §1

[12] = test system: Saccharomyces cerevisiae BY4741 SeMeCo community; experiment: z-score of subpopulation abundance vs DMSO median, subpopulation auxotrophic for LUM; higher = larger share of this subpopulation than in DMSO controls; conditions: 10 µM; 24 h; SM minimal medium; subpopulation (auxotrophy): LUM
Outline: as §1

[13] = test system: Saccharomyces cerevisiae BY4741 SeMeCo community; experiment: z-score of subpopulation abundance vs DMSO median, subpopulation auxotrophic for HLUM; higher = larger share of this subpopulation than in DMSO controls; conditions: 10 µM; 24 h; SM minimal medium; subpopulation (auxotrophy): HLUM
Outline: as §1

[14] = test system: Saccharomyces cerevisiae BY4741 SeMeCo community; experiment: z-score of subpopulation abundance vs DMSO median, subpopulation auxotrophic for LM; higher = larger share of this subpopulation than in DMSO controls; conditions: 10 µM; 24 h; SM minimal medium; subpopulation (auxotrophy): LM
Outline: as §1

[15] = test system: Saccharomyces cerevisiae BY4741 SeMeCo community; experiment: z-score of subpopulation abundance vs DMSO median, subpopulation auxotrophic for UM; higher = larger share of this subpopulation than in DMSO controls; conditions: 10 µM; 24 h; SM minimal medium; subpopulation (auxotrophy): UM
Outline: as §1

[16] = test system: Saccharomyces cerevisiae BY4741 SeMeCo community; experiment: z-score of subpopulation abundance vs DMSO median, subpopulation auxotrophic for HL; higher = larger share of this subpopulation than in DMSO controls; conditions: 10 µM; 24 h; SM minimal medium; subpopulation (auxotrophy): HL
Outline: as §1

[17] = test system: Saccharomyces cerevisiae BY4741 SeMeCo community; experiment: z-score of subpopulation abundance vs DMSO median, subpopulation auxotrophic for HLM; higher = larger share of this subpopulation than in DMSO controls; conditions: 10 µM; 24 h; SM minimal medium; subpopulation (auxotrophy): HLM
Outline: as §1

SMILES	mean cell size [1]	z-score of prototroph abundance [2]	z-score of subpopulation abundance [3]	z-score of subpopulation abundance [4]	z-score of subpopulation abundance [5]	z-score of subpopulation abundance [6]	z-score of subpopulation abundance [7]	z-score of subpopulation abundance [8]	z-score of subpopulation abundance [9]	z-score of subpopulation abundance [10]	z-score of subpopulation abundance [11]	z-score of subpopulation abundance [12]	z-score of subpopulation abundance [13]	z-score of subpopulation abundance [14]	z-score of subpopulation abundance [15]	z-score of subpopulation abundance [16]	z-score of subpopulation abundance [17]
CC(C)(C)C(=O)OCOC(=O)[C@@H]1N2C(=O)[C@@H](/N=C/N3CCCCCC3)[C@H]2SC1(C)C [Pivmecillinam hydrochloride]	12.3 ± 0.13	-0.55	-0.74	0.41	0.34	0.1	0.57	-0.25	-0.03	-0.02	-0.16	-0.28	-0.19				
COc1ccc(-c2nc3cc(C4=NNC(=O)CC4C)ccc3[nH]2)cc1 (configuration not stated) [Pimobendan]	12.31 ± 0.12	-0.89	0.83		-0.84	0.76	0.46	0.78	-0.28	1.42	0.52		1.6	1.71	-0.05	0.79	0.33
CCC[C@@H]1C[C@@H](C(=O)N[C@@H]([C@H]2O[C@H](SC)[C@H](OP(=O)(O)O)[C@@H](O)[C@H]2O)[C@H](C)Cl)N(C)C1 [Clindamycin Phosphate]	12 ± 0.22	-0.33	0.65		0.48	-0.77	0.78	0.11	-0.25	-0.85	0.81	-0.05	-0.47	0.11	1.19	-0.71	-0.65
Clc1ccc2c(N3CCN(CCCN4CCN(c5ccnc6cc(Cl)ccc56)CC4)CC3)ccnc2c1 [Piperaquine phosphate]	12.2 ± 0.16	-0.69	1.85		0.1	0.23	-0.13		-0.29	0.33	-0.06	-0.03	0.31	0.85		-0.1	0.63
COc1ccc(C(=O)NCc2ccc(OCCN(C)C)cc2)cc1OC [Itopride hydrochloride]	12.4 ± 0.13		0.65		-0.45		0.56	0.17	0.11	0.07	0.81	0.15	-0.16	0.86	0.38		0.04
CN[C@@H]1[C@H](O)[C@H](NC)[C@H]2O[C@@]3(O)C(=O)C[C@@H](C)O[C@H]3O[C@@H]2[C@H]1O [Spectinomycin 2HCl]	12.6 ± 0.18	-0.2	-0.21		0.77	-0.79	-0.16	-0.56	0.25	0.02	-0.21	-0.18	-0.32		0.51	-0.34	-0.57
CN[C@H]1CC[C@@H](c2ccc(Cl)c(Cl)c2)c2ccccc21 [Sertraline HCl]	12.4 ± 0.056	1.15	0.18		-0.41	-1.14	-0.7	-0.87	-1.26	-0.32	-0.4	-1.09	-0.97		-0.56	-0.5	-0.66
CCC1(C)CC(=O)NC1=O (configuration not stated) [Ethosuximide]	12.6 ± 0.19	-0.06	-0.27			-0.94	0.79		-0.46	-0.1	-0.44		0.48		-0.4	0.36	0.8
Nc1ccc(S(=O)(=O)NC(=O)c2ccccc2)cc1 [Sulfabenzamide]	12.5 ± 0.4	0.8	-0.05		-0.51	-0.19	-0.03	-0.23		0.61	-1.03	-0.19	0.15	-0.72	-1.04	-0.91	0.11
Oc1c(I)cc(I)c2cccnc12 [Diiodohydroxyquinoline]	12.1 ± 0.48	-3.05	-0.3		2.25	2.75	3.93		2.97	4.17	1.2	2.87		0.38	0.65	2.9	2.46
NC(=O)c1ncn([C@@H]2O[C@H](CO)[C@@H](O)[C@H]2O)n1 [Ribavirin]	12.45 ± 0.12	-0.16	-0.5		1.52	-0.52	0.48	-0.41	0.42	-0.19	0.49	0.09	-0.37	-0.41	0.53	-0.89	-0.6
NC(=O)c1cn(Cc2c(F)cccc2F)nn1 [Rufinamide]	12.2 ± 0.16	-0.37	0.02		-0.6		0.45	0.75		0.55	0.45	0.43	0.29	0.7	-0.01	0.55	0.38
CN(C)CCc1c[nH]c2ccc(C[C@H]3COC(=O)N3)cc12 [Zolmitriptan]	12.5 ± 0.18	0.27	-0.23			-0.77	-0.9		-1.01	0.09	-0.45	-0.64	0.15	-0.12		0.28	-0.12
Cc1cc2c(s1)Nc1ccccc1N=C2N1CCN(C)CC1 [Olanzapine]	12.5 ± 0.2		0.84			-0.12	-0.6	0.2	0.19	0.07	-0.5	-0.6	0.21			-0.15	-0.05
Cc1nc(Nc2ccc(F)cc2)nc(N2CCc3ccccc3C2C)c1C (configuration not stated) [Revaprazan Hydrochloride]	11.4 ± 0.18	-0.48	-0.84		0.73	1	0.2		0.79	-0.07	0.45	0.27	0.14	0.05	1.11	0.35	-0.32
